Measurements reported in PubChem BioAssay AID615 (Sanford-Burnham Center for Chemical Genomics, 2007).
In all, about 21,000 compounds went through this assay and fewer than 10 were called active.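 Rule for the calls: active = inhibition above 50% at the 20 µM single-dose screen; inactive = the rest.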 A selection follows.

Biological target: Alkaline phosphatase, tissue-nonspecific isozyme (Homo sapiens) (UniProt P05186)
Assay: blockers of alkaline phosphatase TNAP catalysis – biochemical, colorimetric, p-nitrophenol readout, primary screen (AID 615);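 note: 0% = DMSO only wells and 100% = 1 mM levamisole wells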
Details: purified TNAP, pNPP hydrolysis, absorbance 405 nm; at 20 µM; stronger effect = higher value

Chain of Alkaline phosphatase, tissue-nonspecific isozyme (Homo sapiens) (P05186 whole entry, looked up): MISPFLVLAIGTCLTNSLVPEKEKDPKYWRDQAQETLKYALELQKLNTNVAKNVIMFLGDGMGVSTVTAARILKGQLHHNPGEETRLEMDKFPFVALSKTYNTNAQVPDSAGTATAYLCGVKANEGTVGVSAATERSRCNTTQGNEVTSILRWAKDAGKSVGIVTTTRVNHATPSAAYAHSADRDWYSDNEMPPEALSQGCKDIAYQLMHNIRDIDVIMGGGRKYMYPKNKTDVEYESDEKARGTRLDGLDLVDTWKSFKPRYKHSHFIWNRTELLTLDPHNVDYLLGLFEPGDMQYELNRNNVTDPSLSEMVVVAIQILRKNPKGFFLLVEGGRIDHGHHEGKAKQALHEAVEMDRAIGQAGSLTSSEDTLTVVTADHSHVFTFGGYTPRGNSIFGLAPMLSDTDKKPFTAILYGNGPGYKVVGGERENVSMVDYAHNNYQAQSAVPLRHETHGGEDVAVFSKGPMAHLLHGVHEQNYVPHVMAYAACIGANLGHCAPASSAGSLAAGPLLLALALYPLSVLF

inhibition, inactive:
CC(C)C[C@H](NC(=O)NCCc1ccc(Cl)cc1)C(=O)O 2.2%
Cc1cc(C)c2nc(SCCC#N)nc(C)c2c1 -0.5%
CCCCn1nnnc1NCc1cc(OC)c(OC)c(OC)c1 -0.6%
C=CCn1c(COc2ccccc2)nnc1SCC(=O)NCC(=O)OCC -6.9%
CC(=O)Cc1nsc(NC(=O)c2ccc(COc3ccc(C)cc3)o2)n1 1.5%
Cc1cc(NC(=O)c2cnn3cccnc23)n(-c2ccccc2)n1 3.9%
Cc1ccc(S(=O)(=O)N2CCC(C(=O)N[C@@H](C)C(=O)NCCc3ccccc3)CC2)cc1 -7.1%
CCC(CC)C(=O)Nc1cc(C(=O)OC)cc(C(=O)OC)c1 4.4%
CC(=O)N1CCN(CCN=CC2=C(O)CC(C)(C)CC2=O)CC1 5.5%
Cc1ccc2c(C(=O)CN3CCCC3)c(C)[nH]c2c1 -14.5%
O=C(O)CN(Cc1ccco1)S(=O)(=O)c1ccc(F)cc1 0.4%
COc1ccc(NC2CC(=O)N(C)C2=O)cc1 (stereo unspecified) 3.1%
Cc1occc1C(=O)Nc1cccc(Cn2cccn2)c1 -2.4%
CC(=O)OCc1cc(=O)n(C)c(=O)n1C 1.6%
Nc1nnnn1/N=C/c1cccs1 0%
CC(C)c1nc(-c2ccccn2)no1 2.2%
CSCCC(NC(=O)c1ccc(=O)n(C)n1)c1nc2ccccc2[nH]1 (stereo unspecified) -0.4%
CCc1ccccc1N(CC(=O)N1CCN(c2ccccc2F)CC1)S(C)(=O)=O 3.4%
Cc1cccc(N(CC(O)CN(C)C)S(=O)(=O)c2ccccc2)c1 (stereo unspecified) 6%
CC(=O)Nc1nc(C)c(Cc2ccccc2)c(=O)[nH]1 0%
CC(C)C(c1nnnn1C1CCCC1)N1CCN(c2ccccc2F)CC1 (stereo unspecified) 4.1%
O=C(NC(c1ccccc1)c1ccccc1)N1CCN(CCO)CC1 5.5%
c1ccc(-n2ncc(-c3nn[nH]n3)n2)cc1 1.2%
COc1ccc(C2/C(=C(/O)c3ccc(OC(C)C)cc3)C(=O)C(=O)N2CCCN2CCOCC2)cc1 (stereo unspecified) 2.6%
CCCOc1ccc(CN(CCO)CCO)cc1C(=O)OC 8.5%
CCC(=O)Nc1cccc(NC(=O)CSc2nnnn2C2CCCC2)c1 4.5%
CCOC(=O)N1CCN(Cc2oc(CO)cc(=O)c2O)CC1 4.3%
Cc1ccc(-n2c(Cc3cccs3)nnc2SCC(=O)OC(C)C)cc1 -1%
CCc1nnc(NC(=O)CSc2nnc(-c3ccncc3)n2Cc2ccccc2)s1 5.3%
Cn1c(=O)c2c(nc(Br)n2CCSc2nc3ccccc3o2)n(C)c1=O 0%
COc1ccc(CCNS(=O)(=O)c2ccc(F)cc2)cc1OC 3.6%
Nc1nonc1-c1nc2ccccc2n1Cc1ccc(F)cc1 -0.2%
COCCCn1c2nc3ccccc3nc2c2c(=O)n(Cc3ccc(Cl)cc3)c(C)nc21 7.2%
CN1CCN(C(=O)C2C3C=CC(C3)C2C(=O)O)CC1 (stereo unspecified) 3.6%
CCCCC(=O)N1CC2(C)CN(C(=O)CCCC)CC(C)(C1)C2=O -3.1%
O=C(CSc1nnc(-c2cccs2)n1Cc1ccco1)c1ccc2c(c1)OCO2 1.9%
COc1ccc(/C(O)=C2/C(=O)C(=O)N(CCCN(C)C)C2c2ccccc2)cc1OC (stereo unspecified) 2.9%
CCCCC(=O)Nc1ccc2c(c1)OCCO2 -5.8%
CC(=O)C1=C(O)C(=O)N(c2ccc(S(N)(=O)=O)cc2)C1c1ccccc1F (stereo unspecified) 0.8%
CCOC(=O)c1c(-n2cnnn2)sc(C)c1C 3.1%
Cn1c2c(c(=O)n(C)c1=O)CN(Cc1ccco1)CN2 -1.5%
Cc1ccc(NC(=O)N2CCC(C(=O)NCc3ccc(F)cc3)CC2)cc1 6.4%
Cc1ccccc1C(=O)Nc1cccc(-c2nnc(SCC(=O)O)n2C)c1 1.1%
Cc1ccc2[nH]c3c(c2c1)CN(C(=O)CN1CCN(c2ccccc2)CC1)CC3 2.7%
CC(=O)N(CN1C(=O)C2CC=CCC2C1=O)c1cccc(Cl)c1 (stereo unspecified) 7.2%
COc1ccc(C2/C(=C(/O)c3ccccc3)C(=O)C(=O)N2c2ncccn2)cc1OC (stereo unspecified) -1.7%
COc1ccc(C(CNC(=O)c2cccnc2SC)N2CCOCC2)cc1 (stereo unspecified) -2%
CCCCNc1nc2c(c(=O)[nH]c(=O)n2C)n1CCOc1ccccc1 4.2%
CC(=O)c1cc(-c2ccccc2)[nH]c1N1CCCC1 0.8%
O=C(C1CCCO1)N1CCC(c2nc3ccccc3[nH]2)CC1 (stereo unspecified) 5.7%
O=C1Nc2ccccc2C12Nc1ccccc1S2 (stereo unspecified) 2%
Cc1ccc(-c2c3c(=O)n(C)c(=O)n(C)c3cn2-c2ccccc2O)cc1 1.8%
Cc1ccccc1-n1c(SCC(=O)NCc2cccs2)nnc1-c1ccncc1 -7.5%
CCc1nnc(NC(=O)c2c(O)c3c([nH]c2=O)CCCC3)s1 6.2%
COc1ccccc1CNC(=O)C1CCN(S(C)(=O)=O)CC1 7.2%
COc1ccc(NC(=O)c2c(C)oc3c2CCCC3)cc1 5.5%
Cc1nc2nc(CSc3nc4ccccc4s3)cc(=O)n2[nH]1 1.3%
CCOC(=O)C1CCCCN1Cc1ccc(OC)c(OC)c1OC (stereo unspecified) 6.8%
CS(=O)(=O)N(CC(=O)N1CCN(Cc2ccc3c(c2)OCO3)CC1)c1ccc2c(c1)OCO2 -15%
Cc1cc(C(=O)COC(=O)c2cccs2)c(C)n1-c1c(C)n(C)n(-c2ccccc2)c1=O 4.7%
CCCOP(=O)(c1ccc(N(C)C)cc1)C(O)c1cc(OC)c(OC)c(OC)c1 (stereo unspecified) 12.9%
COc1ccc(CCNC(=O)CSc2nnc(-c3cccc(F)c3)o2)cc1OC -1.5%
COc1ccc(CCN(C)CCN2C(=O)c3ccccc3C2=O)cc1OC -0.3%
Cc1ccc(C(=O)NC2CCN(C(=O)N3CCOCC3)CC2)cc1 7%
COc1ccc(N2CCN(C(c3cc4ccc(C)cc4[nH]c3=O)c3nnnn3C3CCCC3)CC2)cc1 (stereo unspecified) 14.6%
CCOC(=O)c1c(NC(=O)c2ccc(Br)o2)sc2c1CCCC2 1%
Cc1cc(=O)[nH]c(SCC(N)=O)c1C#N -1.7%
O=C(c1ccc2c(c1)C(=O)N(c1ccc(Cl)cc1)C2=O)N1CCN(c2ccccn2)CC1 5.1%
CCOc1ccc2nc(NC(=O)CSc3nc4c(c(=O)n(C)c(=O)n4C)n3CC)sc2c1 4.9%
CN(C)CCNC(=O)C(C(=O)c1ccccc1)n1ccccc1=O (stereo unspecified) 1.2%
CCc1c(C)sc(NC(=O)OC)c1C(=O)N1CCOCC1 4.1%
O=C(O)CN1C(=O)CC(Cc2ccccc2)C1=O (stereo unspecified) 4.8%
CCNC(=O)N1CCNC(=O)C1CC(=O)Nc1ccc(C(=O)OCC)cc1 (stereo unspecified) 4.4%
CCOC(=O)c1[nH]c2ccccc2c1N=C(C)N(CC)CC -0.8%
Cc1nn(Cc2ccccc2)c(Cl)c1C(=O)OC1CCOC1=O (stereo unspecified) 3.6%
CCC1C(C#N)=C(SC)NC2=C1C(=O)CC(C)(C)C2 (stereo unspecified) -2.9%
COc1ccc(CC(=O)n2nc(-c3cccnc3)nc2N)cc1 6.9%
Cc1cccc(OCc2nnc(SCC(=O)N3CCN(C(=O)c4ccco4)CC3)n2C)c1C 0.2%
c1csc(CN2CCN(Cc3cccs3)C2c2cccs2)c1 5.5%
CCN1C(=O)/C(=C\N2CCN(c3cccc(Cl)c3)CC2)SC1=S 6.1%
COC(=O)[C@H](CCSC)NC(=O)Nc1ccc(OC)cc1 4.9%
C#CCN1CC(C)/C(=N/O)CC1C (stereo unspecified) 2.4%
CC(C)OC(=O)C(C#N)c1nc2ccccc2nc1N1CCN(Cc2ccc3c(c2)OCO3)CC1 (stereo unspecified) 0%
O=C(Nc1ncccn1)c1cccs1 3.3%
CCCCCN(C(=O)NC(=O)Nc1ccccc1C)S(C)(=O)=O 0.7%
Cc1ccc(C(=O)Nc2nnc(-c3ccncc3)s2)o1 -1.1%
O=C(c1cccs1)N1CCCC(c2nc(-c3ccc(F)cc3)no2)C1 (stereo unspecified) 2.9%
CCCc1cc(=O)oc2c(C)c(O)c(CN3CCCCC3)cc12 0.2%
COc1ccc2c3c(c(=O)oc2c1OCC(=O)C(C)(C)C)CCCC3 3.6%
CCOC(=O)CSc1nnc(CNc2nc(-c3ccccc3)cs2)n1C 5.4%
CCc1cc2c(=O)c(-c3ccon3)c(N)oc2cc1OC 5.4%
Cc1ccnc(SCCn2c(Br)nc3c2c(=O)[nH]c(=O)n3C)n1 3%
O=C(Nc1cnn(Cc2ccc(Cl)cc2)c1)C1CCCC1 9.7%
COc1cc(OC)cc(C(=O)NCCSCc2ccco2)c1 5.2%
CC1(N2CCOCC2)CC2(O)C(=[N+]1[O-])CCc1nonc12 (stereo unspecified) 9.3%
CC1CN(C2CCN(C(=O)COc3ccccc3)CC2)CC(C)O1 (stereo unspecified) -2.1%
CC(C)c1nnc(NC(=O)C2CCCN2S(=O)(=O)c2ccc(Cl)cc2)s1 (stereo unspecified) 3.8%
O=C(CSc1nnc(Cc2ccccc2)n1-c1ccccc1)N1CCOCC1 0.4%
Cc1cccc(NC(=O)CSc2nnc(CCCCCNC(=O)OC(C)(C)C)o2)c1C -8.7%
COC(=O)c1ccc(NC(=O)CSc2nnc(-c3ccncc3)n2C)cc1 1.1%
O=C(O)C1CCCN1S(=O)(=O)c1ccc2c(c1)CCC2 (stereo unspecified) 0.7%
